# Measurements: the supplement of paper PMC7411640
# Counter-ions that a name gives are not always drawn.
# System: MDA-MB-468
# Test: phospho-S6 immunofluorescence (DAPI-normalised), per-plate z-score; higher = higher phospho-S6 signal (less pathway suppression)
# Conditions: 24 h
# Description: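 GPCR-targeted compound library (MedChemExpress HY-L006) tested on MDA-MB-468 PTEN-null TNBC cells in 384-well plates at 0.1, 1 or 10 uM, combined with vehicle, GDC0941 450 nM or lapatinib 1 uM, for 24 h. Phospho-S6 (S240/244) immunofluorescence normalised to DAPI and expressed as a per-plate z-score; values are the mean of biological triplicates.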
Compound,phospho-S6 immunofluorescence (z-score) (co-treatment: GDC0941 450 nM),phospho-S6 immunofluorescence (z-score) (co-treatment: lapatinib 1 uM),phospho-S6 immunofluorescence (z-score) (co-treatment: vehicle)
CCOc1nc2cccc(C(=O)O)c2n1Cc1ccc(-c2ccccc2-c2noc(=O)[nH]2)cc1 [Azilsartan] (compound 10 µM),-0.76,0.26,-0.54
OCCOCCN1CCN(C2=Nc3ccccc3Sc3ccccc32)CC1 [Quetiapine] (compound 10 µM),0.95,-0.32,0.64
O=C(/C=C/c1ccc(Cl)cc1)N1CCC2(CC1)CN(Cc1ccc(Cl)c(Cl)c1)C(=O)O2 (compound 10 µM),-2.76,-2.4,-1.92
CN1CCN(CCCN2c3ccccc3Sc3ccc(C(F)(F)F)cc32)CC1 [Trifluoperazine (dihydrochloride)] (compound 10 µM),-4.47,-5.54,-4.02
CN1CCc2cc(Cl)c(O)cc2[C@@H](c2ccccc2)C1 (compound 10 µM),-0.98,-1.63,0.1
CCCCC[C@H](O)/C=C/[C@H]1[C@H](O)CC(=O)[C@@H]1C/C=C\CCCC(=O)O [Prostaglandin E2] (compound 10 µM),-0.11,1.46,-0.52
N[C@@H](CCC(=O)O)C(=O)[O-].[Na+] [L-Glutamic acid monosodium salt] (compound 10 µM),0.12,-0.6,-0.39
O=C(Nc1cccc2c(=O)cc(-c3nnn[nH]3)oc12)c1ccc(OCCCCc2ccccc2)cc1 [Pranlukast (hemihydrate)] (compound 10 µM),1.61,1.07,0.31
CC(C)(C(=O)O)c1ccc(C(O)CCCN2CCC(C(O)(c3ccccc3)c3ccccc3)CC2)cc1 (configuration not stated) [Fexofenadine (hydrochloride)] (compound 10 µM),-0.31,-0.84,-0.42
